Measurements from PubChem BioAssay (NCI).
This is part of a sample that, as a whole, favours compounds with a hit. Of some 79,000 tested, about 15% had one in any assay. Active and inactive are the calls of the source. No stated cut-off is given here; in the data, active means growth inhibition above about 70%; inactive means the rest.

experiment: NCI Yeast Anticancer Drug Screen. Data for the mlh1 rad18 strain (AID 175); conditions: S. cerevisiae mlh1 rad18 strain growth inhibition; at 50.0 µM; stronger effect = higher value
In short: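 Yeast w/ defined DNA-repair lesions; compound exposure; growth vs vehicle controls → % inhibition.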

Structure (SMILES) | growth inhibition
O=C(O)c1c[n+]([O-])ccc1Cl | 27.1% (inactive)
C[N+](C)(C)CC(=O)N/N=C/c1oc(-c2cccc([N+](=O)[O-])c2)c(-c2cccc([N+](=O)[O-])c2)c1[N+](=O)[O-] | 3.35% (inactive)
O=c1[nH]c(=O)n(C2OC(COP(=O)(O)OP(=O)(O)O)C(O)C2O)cc1F (stereo not given) | -7% (inactive)
O=c1[nH]c(=O)n(C2OC(CO)C(O)C2O)cc1OCc1ccccc1 (stereo not given) | -31.5% (inactive)
COc1ccc(C(=O)/C=c2/c(CC(=O)c3ccc(OC)cc3)nc3nnc(N)n23)cc1 | 8.6% (inactive)
COc1cc([C@@H]2C3C(=O)c4ccccc4C3[C@@H](c3cc(OC)c(OC)c(OC)c3)C23Cc2ccccc2C3=O)cc(OC)c1OC (stereo not given in full) | 16% (inactive)
Cn1c(=O)c2c(nc(CCNC(=O)c3ccccc3)n2C)n(C)c1=O | -17.1% (inactive)
O=C(NC1CCCCC1)C1C2CC3OC(=O)C1C3C2 (stereo not given) | -10.1% (inactive)
COc1ccc(-c2cc(-c3ccccc3)nc(-c3cccc([N+](=O)[O-])c3)c2)cc1 | 18.4% (inactive)
Cc1ccc(S(=O)(=O)CC(=O)c2ccc(Br)cc2)cc1 | 8.75% (inactive)
N[C@H](CCC(=O)NCP(=O)(O)O)C(=O)O | -41.1% (inactive)
NOCc1cc(Cl)sc1Cl | 11.3% (inactive)
CCN(CC)CCCCCOC(=O)c1ccccc1 | 18.6% (inactive)
CC(=O)OC1CC(OC(C)=O)C(OC(C)=O)CC1OC(C)=O (stereo not given) | 12.6% (inactive)
CN1CCN(c2c3c(nc4ccccc24)CCCC3)CC1 | -22% (inactive)
CC(C)(C)C(=O)CC(=O)C(F)(F)C(F)(F)C(F)(F)F.CC(C)(C)C(=O)CC(=O)C(F)(F)C(F)(F)C(F)(F)F.CC(C)(C)C(=O)CC(=O)C(F)(F)C(F)(F)C(F)(F)F.[Eu] | -1.2% (inactive)
O=C1CC2CCC(C1)S2=O (stereo not given) | 18.5% (inactive)
N#CC1(N(O)C(=O)Nc2ccccc2)CCCCC1 | -13.1% (inactive)
Nc1ccc2[nH]cc(CCC(=O)O)c2c1 | 18.5% (inactive)
CC12CCc3ccccc3C1=NNC(=O)C2 (stereo not given) | -6.15% (inactive)

Structure (SMILES) | growth inhibition
Cc1cccc(NC(=S)Nc2ccc(-c3ccc(NC(=S)Nc4cccc(C)c4)cc3)cc2)c1 | 34.7% (inactive)
CCC(CC(N)=O)C(C#N)(C#N)C(N)=O (stereo not given) | 3.95% (inactive)
O=C(O)/C=C/c1ccccc1Cl | -9.9% (inactive)
OC(COc1cccc(C(F)(F)F)c1)CN1CCN(c2ccccc2)CC1 (stereo not given) | 87.3% (active)
COc1cc(/C=C2\C(=O)N(C(=O)c3ccc(NC(C)=O)cc3)N=C2C)ccc1O | -64% (inactive)
COC(=O)c1cc(CN(C)C)c(O)c(CN(C)C)c1 | -29% (inactive)
CCOC(=O)c1c(N=P(c2ccccc2)(c2ccccc2)c2ccccc2)nnc(-c2ccccc2)c1-c1ccccc1 | 6.5% (inactive)
Nc1cc2c(cc1/C=C1\CCNC1=O)OCO2 | -4.85% (inactive)
CC(C)CCCC(C)C1CCC2(C)C3=C(CCC12C)C1(C)CCC(=O)C(C)(C)C1CC3 (stereo not given) | 34% (inactive)
COc1ccc(C2CC(=O)N(CC(=O)O)C(=O)C2)cc1 | 7.55% (inactive)
CC(Cc1ccccc1)c1ccccc1 (stereo not given) | 2.1% (inactive)
Cc1cc(=O)n(-c2ccccc2)c(=O)n1-c1nc2ccccc2[nH]1 | 32% (inactive)
c1ccc2cc(CNCCCCNCCCNCc3ccc4ccccc4c3)ccc2c1 | 76.3% (active)
CCCCCCCCCCCCCCCCCCCCCC(=O)O | -18.1% (inactive)
[Cl][Pt+2][Cl].[NH-]CC1(C[NH-])CCC1 | -40% (inactive)
COc1cc2c(c3oc(=O)cc(CCC(=O)O)c13)C1CC(=O)OC1O2 (stereo not given) | 10.8% (inactive)
CN=C(Nc1cccc(C(F)(F)F)c1)SCc1ccc(N=C=S)cc1 | 38.5% (inactive)
CCCCCCCCCCCO | -18.8% (inactive)
O=c1cccc2c3ccccc3ccn12 | 13.5% (inactive)
O=C(NCCCCCCCCNC(=O)c1cccc2ccccc12)c1cccc2ccccc12 | 16.8% (inactive)
